Measured values from PubChem BioAssay (NCI).
Compounds without any hit were thinned out: in the full panel of roughly 79,000, 15% have a hit. Activity calls are given as the source filed them. Rule as the data show it: active = growth inhibition above about 70%; inactive = the rest.

assay: NCI Yeast Anticancer Drug Screen. Data for the cln2 rad14 strain (AID 165);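 also: 0% = growth equal to vehicle treated cultures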; conditions: S. cerevisiae cln2 rad14 strain, at 50.0 µM, stronger effect = higher value
Summary of the method: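 Compounds are applied to the cln2 rad14 yeast strain, and growth is then compared with that of vehicle-treated cultures to give inhibition.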

| Compound | growth inhibition |
| --- | --- |
| CCC1(CCSC#N)C(=O)NC(=O)NC1=O | -14.9% (inactive) |
| CC1NC1(c1ccccc1)n1ccnc1 (configuration not stated) | -14.5% (inactive) |
| O=P(O)(O)c1ccccc1 | -18.9% (inactive) |
| O=NN(c1ccccc1)c1ccccc1 | -22.3% (inactive) |
| c1ccc(N=PNc2ccccc2)cc1 (configuration not stated) | -51.6% (inactive) |
| [C-]#[O+].[C-]#[O+].[C-]#[O+].[C-]#[O+].[Mo].c1ccc([As](CC[As](c2ccccc2)c2ccccc2)c2ccccc2)cc1 | -5.7% (inactive) |
| O=C1NC(=O)C(Cc2ccc3c(c2)OCO3)C(=O)N1 | -62.9% (inactive) |
| ClC1CC2CC1C1CNCC21 (configuration not stated) | -15.8% (inactive) |
| CC(C)C(O)(C(=O)OCC1=CC[N+]2([O-])CCC(O)C12)C(C)O (configuration not stated) | 4% (inactive) |
| C1CC[N+]2=C(C1)OCCC2 | -17.2% (inactive) |
| O=C(Nc1ccccc1)c1ccc([As](c2ccc(C(=O)Nc3ccccc3)cc2)c2ccc(C(=O)Nc3ccccc3)cc2)cc1 | -23.9% (inactive) |
| CC1N=C(c2ccccc2)C2(c3ccccc3)C(C)N12 (configuration not stated) | -29.2% (inactive) |
| COc1ccc2c(c1)c(CC(C)[N+](=O)[O-])c(C)n2Cc1ccccc1 (configuration not stated) | -9.95% (inactive) |
| C(=C\C1CC2CCCN2O1)/c1ccccc1 (configuration not stated) | -23.4% (inactive) |
| CCOP(=O)(OCC)/C(C#N)=C/c1cccn1C | -17.2% (inactive) |
| CC[C@@H]1C[C@H]2CC3c4[nH]c5ccc(O)cc5c4CCN(C2)C31 | 5.35% (inactive) |

| Compound | growth inhibition |
| --- | --- |
| Oc1c(Cl)cccc1Cl | -1.6% (inactive) |
| CCCCCC(N)CC(=O)O (configuration not stated) | 8.1% (inactive) |
| CCOP(=S)(OCC)OP(=S)(OCC)OCC | -13.9% (inactive) |
| O=C1NC(=O)C2(CCOCC2)C(=O)N1 | -18.4% (inactive) |
| O=[P+](O)c1cccnc1 | 17.4% (inactive) |
| O=C1NC(=O)C(CCO)(c2ccccc2)C(=O)N1 | -6.25% (inactive) |
| CC(Br)CN(CC(C)Br)c1ccc(-c2ccccc2)cc1 (configuration not stated) | 35.7% (inactive) |
| C[N+](C)(Cc1ccc([N+](=O)[O-])cc1)c1ccc(N(CCCl)CCCl)cc1 | -15.4% (inactive) |
| CCC1(CCO)C(=O)NC(=O)NC1=O | -12.2% (inactive) |
| O=C(Cc1ccc2c(c1)OCO2)c1cn(C(=O)Cc2ccc3c(c2)OCO3)c2ccccc12 | 14.8% (inactive) |
| c1ccc([As](c2ccccc2)c2ccccc2)cc1 | -3.3% (inactive) |
| COc1cc2c(cc1OC)-c1c3c(cc4c1[C@H](C2)N(C)CC4)OCO3 | 6.75% (inactive) |
| CS(=N)(=O)CCC(N)P(=O)(O)O (configuration not stated) | 13.9% (inactive) |
| NCC(=O)c1ccc(O)c(O)c1 | 2.8% (inactive) |
| CC([Se])=Nc1ccc(Br)cc1 | -8.9% (inactive) |
| CC(=O)C1CCC2C3CCC4CC(O)CCC4(C)C3CCC12C (configuration not stated) | 26.8% (inactive) |

assay: NCI Yeast Anticancer Drug Screen. Data for the bub3 strain (AID 167); conditions: S. cerevisiae bub3 mutant strain, at 50.0 µM, stronger effect = higher value
Summary of the method: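 In this screen, a yeast mutant lacking normal mitotic checkpoint function is challenged with compound. Relative growth versus vehicle gives the inhibition value.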

| Compound | growth inhibition |
| --- | --- |
| O=Cc1ccccc1.[C-]#[O+].[C-]#[O+].[C-]#[O+].[Cr] | 11.1% (inactive) |
| CCCCOCCOC(=O)CCl | -4.95% (inactive) |
| N#Cc1ccccn1 | 3.5% (inactive) |
| O=[As](O)(O)CC(Br)CBr (configuration not stated) | 41.1% (inactive) |
| C1CCC(N([P-]P([P-]N(C2CCCCC2)C2CCCCC2)N(C2CCCCC2)C2CCCCC2)C2CCCCC2)CC1.[C-]#[O+].[C-]#[O+].[C-]#[O+].[C-]#[O+].[C-]#[O+].[C-]#[O+].[Fe].[Fe] (configuration not stated) | 2.2% (inactive) |
| CC1CN1C(=O)NCCCCCCNC(=O)N1CC1C (configuration not stated) | -5.55% (inactive) |
| CN(C)[C@@H]1C(=O)C(C(N)=O)=C(O)[C@@]2(O)C(=O)C3=C(O)c4c(O)ccc(Cl)c4[C@@](C)(O)[C@H]3C[C@@H]12 | -8.8% (inactive) |
| C[Si](C)(C)[C@@]1([Se]c2ccccc2)CC[C@@H]1C(=O)c1ccccc1 | -27.4% (inactive) |
| CCC1(CCSC#N)C(=O)NC(=O)NC1=O | -3.3% (inactive) |
| CC1NC1(c1ccccc1)n1ccnc1 (configuration not stated) | 11.4% (inactive) |
| O=P(O)(O)c1ccccc1 | 2.6% (inactive) |
| O=NN(c1ccccc1)c1ccccc1 | -10.1% (inactive) |
| c1ccc(N=PNc2ccccc2)cc1 (configuration not stated) | 23% (inactive) |
| [C-]#[O+].[C-]#[O+].[C-]#[O+].[C-]#[O+].[Mo].c1ccc([As](CC[As](c2ccccc2)c2ccccc2)c2ccccc2)cc1 | 1.15% (inactive) |
| O=C1NC(=O)C(Cc2ccc3c(c2)OCO3)C(=O)N1 | 7.35% (inactive) |
| ClC1CC2CC1C1CNCC21 (configuration not stated) | -1.05% (inactive) |
| CC(C)C(O)(C(=O)OCC1=CC[N+]2([O-])CCC(O)C12)C(C)O (configuration not stated) | -7.45% (inactive) |
| C1CC[N+]2=C(C1)OCCC2 | -1.9% (inactive) |
| O=C(Nc1ccccc1)c1ccc([As](c2ccc(C(=O)Nc3ccccc3)cc2)c2ccc(C(=O)Nc3ccccc3)cc2)cc1 | -19.2% (inactive) |
| CC1N=C(c2ccccc2)C2(c3ccccc3)C(C)N12 (configuration not stated) | -10.3% (inactive) |

| Compound | growth inhibition |
| --- | --- |
| COc1ccc2c(c1)c(CC(C)[N+](=O)[O-])c(C)n2Cc1ccccc1 (configuration not stated) | -3.3% (inactive) |
| C(=C\C1CC2CCCN2O1)/c1ccccc1 (configuration not stated) | 2.45% (inactive) |
| CCOP(=O)(OCC)/C(C#N)=C/c1cccn1C | -21.8% (inactive) |
| CC[C@@H]1C[C@H]2CC3c4[nH]c5ccc(O)cc5c4CCN(C2)C31 | -1.45% (inactive) |
| Oc1c(Cl)cccc1Cl | -55.1% (inactive) |
| CCCCCC(N)CC(=O)O (configuration not stated) | -2.25% (inactive) |
| CCOP(=S)(OCC)OP(=S)(OCC)OCC | -28.1% (inactive) |
| O=C1NC(=O)C2(CCOCC2)C(=O)N1 | -17.5% (inactive) |
| O=[P+](O)c1cccnc1 | 16.7% (inactive) |
| O=C1NC(=O)C(CCO)(c2ccccc2)C(=O)N1 | -11.7% (inactive) |
| CC(Br)CN(CC(C)Br)c1ccc(-c2ccccc2)cc1 (configuration not stated) | 15.6% (inactive) |
| C[N+](C)(Cc1ccc([N+](=O)[O-])cc1)c1ccc(N(CCCl)CCCl)cc1 | -21.8% (inactive) |
| CCC1(CCO)C(=O)NC(=O)NC1=O | -14.8% (inactive) |
| O=C(Cc1ccc2c(c1)OCO2)c1cn(C(=O)Cc2ccc3c(c2)OCO3)c2ccccc12 | 0.35% (inactive) |
| c1ccc([As](c2ccccc2)c2ccccc2)cc1 | -3.95% (inactive) |
| COc1cc2c(cc1OC)-c1c3c(cc4c1[C@H](C2)N(C)CC4)OCO3 | -14.2% (inactive) |
| CS(=N)(=O)CCC(N)P(=O)(O)O (configuration not stated) | -50.5% (inactive) |
| NCC(=O)c1ccc(O)c(O)c1 | 16.4% (inactive) |
| CC([Se])=Nc1ccc(Br)cc1 | -1.45% (inactive) |
| CC(=O)C1CCC2C3CCC4CC(O)CCC4(C)C3CCC12C (configuration not stated) | 10% (inactive) |
